Shown is part of a subset that was picked to be rich in hits.
Pf Dd2 growth: Plasmodium falciparum Dd2 growth inhibition; Potency, µM (titrated, usually from 28.9 µM), without a hit: top-dose activity, negative = inhibition, actives largely listed as inhibitors; P. falciparum Dd2 growth, SYBR Green, 72 h; 120,000 compounds, 4.3% hits; active = well fitted inhibition curve with a large enough effect;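 note: plate controls were DMSO vehicle for no effect and reference drug for full effect; nearly all actives have a fitted effect of over 65% in size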
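Readout: SYBR Green fluorescence, 485 nm excitation, 535 nm emission, after ~16 h lysis at 37C. Before that, Dd2-infected red cells (2.5% hematocrit) grew 72 h with compound, 29 uM top final concentration.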
Starred values were filed as active, the others as inactive; i = inactive; [ ] = remark or other dose. Potency is the fitted concentration of half-maximal effect.

SMILES | Pf Dd2 growth
CCN1C(=O)C2CC3(CCN(Cc4cn(C)c5ccc(OC)cc45)CC3)CN2C1=O (centres undefined) | i
COc1ccc(S(=O)(=O)c2c(Nc3ccccc3F)sc(C(=O)c3cccc(OC)c3)c2N)cc1 | 11µM*
CC(C)(C)OC(=O)N1CCC(c2c(C(=O)Nc3ccc4c(c3)OCO4)cnn2-c2ccc(F)cc2F)CC1 | 13µM*
CN(CC(=O)O)C(=O)[C@H]1C[C@@](C)(C(=O)O)N(C)[C@H]1c1ccc(Cl)cc1 | 19%
CN(C(=O)Cc1c[nH]c2ccccc12)C1CCc2nn(CC3CC3)c(=O)n2CC1 (centres undefined) | -21%
Cc1[nH]c2ccccc2c1SCCNC(=O)c1ccc(F)cc1 | -28%
COC[C@@H]1CN(C(=O)Cc2ccccc2C)C[C@H]1C(N)=O | 15%
O=C(NCC1CCN(c2cc(-c3ccccc3)[nH]n2)CC1)c1ccc[nH]1 | -25%
Cc1c(C(=O)Nc2ccc(F)c(Cl)c2)oc2ccc(S(=O)(=O)N(C)C3CCCCC3)cc12 | -26%
COc1ccccc1Nc1c2c(nc3ccc(NC(=O)c4ccc(N(C)C)cc4)cc13)CCCC2 | 5.6µM*
NCCN1C(=O)CC[C@H]2CN(C(=O)c3ccc(Cl)s3)CC[C@H]21 | -1%
COCc1cc(=O)n(CC(=O)Nc2ccc(Br)cc2F)c(N2CCOCC2)n1 | 7%
Cc1ncsc1CN1CCCCCCNC(=O)[C@@H]2CCC[C@@H]21 | -2%
N#Cc1ccc(C(=O)NCc2ccc3c(c2)CCN3C(=O)c2ccc(F)cc2)cc1 | 5µM*
CC(C)OCCCNC(=O)c1ccc2c(c1)N(S(C)(=O)=O)CC2 | i
Nc1c(C(=O)Nc2cccc(Br)c2)sc2nc3c(cc12)N1CCC3CC1 | i
CCOc1ccc(N2CC(c3nc4ccccc4n3CCCCOc3ccc(OC)cc3)CC2=O)cc1 (centres undefined) | 13µM*
Cc1cc(C)n(CCc2nc3c4ccccc4nc(N4CCN(c5ccccc5F)CC4)n3n2)n1 | 39%
Cc1nc2scc(CC(=O)NCc3ccco3)n2c(=O)c1-c1cc(C)n(-c2ccccc2F)n1 | 0%
CCOc1ccc(C2NC(=O)N(CC3CC3)C3=C2C(=O)OC3)cc1 (centres undefined) | -19%
Cc1noc(C)c1-c1cc(-c2cccc(N[S+](C)(=O)[O-])c2)cn2cncc12 | i
CCCN(CC1CCOC1)C(=O)c1ccc(C(F)(F)F)cc1 (centres undefined) | 12%[5.79 µM]
CCc1cccc(NC(=O)c2c(C)oc3nc(C)nc(N4CCCC4)c23)c1 | -9%
O=C([C@@H]1COCC(=O)N1Cc1ccccc1)N1CCN(Cc2ccc3c(c2)OCO3)CC1 | 31%
Cc1ccc(C)c(NC(=O)c2ccc3c(c2)CCN3S(=O)(=O)c2ccccc2)c1 | -19%
SMILES | Pf Dd2 growth
Cc1ccc2nc3n(c2c1)[C@@H](CNCc1ccccc1)COC3 | i
O=C(CC1CCc2ccccc21)N1CCCN(c2ncccn2)CC1 (centres undefined) | 17%
Cc1ccc(C)c(S(=O)(=O)c2nnn3c2nc(Nc2ccc(F)c(Cl)c2)c2sccc23)c1 | 13µM*
COc1ccc(OC2CN(Cc3ccsc3)C2)cc1 | -1%[44.1 µM]
O=C(NCc1cccs1)c1csc(N2CCN(c3ccc(F)cc3)CC2)n1 | i
CCCn1ncc(C(=O)N2C[C@H](CO)C[C@H](CN3CCCC3)C2)c1C | -2%
COc1ccc(F)c(CN2CCCC(O)(CN3CCC(C)CC3)C2=O)c1 (centres undefined) | 4µM*
COc1ccc(CC(=O)Nc2ccc3ncnc(N4CCCCC4)c3c2)c(Cl)c1 | -22%
O=C(C1CCCC1)N1CCC2(CC1)NC(=O)N(c1ccccc1)N2 | 12%
COc1cccc(CN2CCOC3(CCN([S+](=O)([O-])c4c(C)noc4C)CC3)C2=O)c1 | -12%
COc1cccc(C(=O)NC2CCN(c3cc(-c4ccc(F)cc4)[nH]n3)CC2)c1OC | i
Cc1cccc(OCCCCn2c(C3CC(=O)N(c4ccccc4Cl)C3)nc3ccccc32)c1 (centres undefined) | 3.2µM*
O=C(NC1CCCCC1)c1ccc2c(c1)N(Cc1cccc(F)c1)C(=O)c1ccccc1S2 | 10%
O=[S+]1([O-])NC2(CCN(Cc3ccsc3)CC2)COc2ccccc21 | -16%
Cc1c(CCNC(=O)Cc2ccc(F)cc2)sc2nc(-c3ccc(F)cc3)nn12 | 4%
O=C(CSc1nc2c([nH]c3ccccc32)c(=O)n1-c1ccccc1F)Nc1ccccc1C(F)(F)F | 10µM*
COCC(=O)N1CCc2cc(OC)c(OC)cc2C1COc1ccc2c(C)cc(=O)oc2c1 (centres undefined) | 11%
CCOc1ccc(N2CC(c3nc4ccccc4n3CCOc3ccc(CC)cc3)CC2=O)cc1 (centres undefined) | -27%
Cc1cnn(CCC(=O)NC2CCc3nnc(C)n3CC2)c1 (centres undefined) | 21%
Cc1oc2c(c1C(=O)N1CCOCC1)CN(Cc1cccnc1)CC2 | -6%
O=C(O)CCC(=O)N1CCC2(Cc3ccccc3N(C(=O)c3ccc(Cl)cc3)C2)C1 (centres undefined) | i
CCn1cnnc1-c1nn(C)c2c1CN(C(=O)CN1CCCCCC1)CC2 | 0%
COc1ccc(C(=O)N2CCC(C(NC(=O)c3ccccc3C)C(=O)NCC(C)C)CC2)cc1 (centres undefined) | i
COc1ccc2cc(CN3CCCC(C#N)C3)c(-c3cccs3)nc2c1 (centres undefined) | -17%
c1ccc(-c2noc(-c3cncnc3Nc3ccc4c(c3)OCO4)n2)cc1 | 5.6µM*
SMILES | Pf Dd2 growth
CNC(=O)CCn1ncc2cc(OC3CCc4cccc(-c5cccnc5)c43)ccc21 (centres undefined) | i
O=C(NCc1ccccc1)N1CC[C@H](c2nc3ccc(F)cc3[nH]2)C1 | i
COc1ccc(Nc2cc(C)nc(-n3nc(C)cc3C)n2)cc1Cl | 3.5µM*
O=C(NC1CC1)c1cc(Br)cn2ccnc12 | 6%[44.1 µM]
O=c1c(S(=O)(=O)c2ccccc2)cn(Cc2cccc(F)c2)c2cc(N3CCCC3)c(F)cc12 | -14%
Cc1cccc2nc(-c3ccccn3)c(Nc3ccccc3)n12 | 7.1µM*
CC(C)Cc1cc(C(=O)N2CCCC(C)(c3ccccc3)C2)no1 (centres undefined) | -25%
Cc1ccc(-n2ncc(C(=O)Nc3ccc4c(c3)OCCO4)c2C2CCN(C(=O)OC(C)(C)C)CC2)cc1 | -8%
O=C(c1ccco1)N1CCN(c2ncncc2-c2nc(-c3ccccc3)no2)CC1 | 4µM*
CC(=O)c1ccccc1OCC(O)Cn1c(CO)nc2ccccc21 (centres undefined) | i
CC(C)N1C[C@H](O)C[C@H]1c1nnc2n1CCN(C(=O)c1cccn1C)CC2 | 19%
CCc1ccc(NC(=O)c2ccc(F)c(S(=O)(=O)N3CCC(C)CC3)c2)cc1 | -18%
CCCNC(=O)Cn1c(C)ccc(NS(=O)(=O)c2ccc(C)cc2)c1=O | i
COCCN1C(=O)c2ccccc2C(C(=O)Nc2ccc(OC)c(OC)c2)C12CCCC2 (centres undefined) | -3%
Cc1ccc(-n2ncc(C(=O)NCCCN3CCCCC3)c2C2CCN(C(=O)OC(C)(C)C)CC2)cc1 | 10µM*
COCC1CN(C)CC12CCN(Cc1ccc(F)c(Cl)c1)CC2 (centres undefined) | 5µM*
CCNC(=O)[C@@H]1C[C@H](NC(=O)c2ccn(CC)n2)CN1C1CCOCC1 | -19%
CCCc1noc(-c2ccn3c(CNC(=O)c4ccc(C)cc4C)nnc3c2)n1 | -7%
Oc1cccc(CN2CCCC23CCN(c2ccc(C(F)(F)F)cn2)CC3)c1 | 4.5µM*
Cc1ccc(CN2C(=O)NC3(CCCN(C(=O)c4ccc(F)c(Cl)c4)C3)C2=O)cc1 (centres undefined) | 7.1µM*
